EPAC1 agonist = Validation qHTS for agonist of cAMP-regulated guanine nucleotide exchange factor 3 (EPAC1) | Rap guanine nucleotide exchange factor 3 (Homo sapiens), O95398 | Potency, µM, for inactives: max response, positive = active, actives largely listed as activators | hit rate 1% among 16,000 | AID 1645883, 2021 | EPAC1 Rap1b BODIPY-GDP exchange, fluorescence; also: nearly all actives have a fitted effect of over 70% in size
EPAC2 ant val = Validation qHTS for antagonist of cAMP-regulated guanine nucleotide exchange factor 4 (EPAC2) | Rap guanine nucleotide exchange factor 4 (Homo sapiens), Q8WZA2 | EPAC2 Rap1B BODIPY-GDP exchange, fluorescence | Potency, µM (highest dose often 112 µM), without a hit: top-dose activity, negative = inhibition, usual class: inhibitors | hit rate 1.7% among 16,000 | AID 1645886, 2021;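 also: 100% = activation by cAMP agonist control; nearly all actives have a fitted effect of over 40% in size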
Target sequence (Q8WZA2 whole entry, looked up): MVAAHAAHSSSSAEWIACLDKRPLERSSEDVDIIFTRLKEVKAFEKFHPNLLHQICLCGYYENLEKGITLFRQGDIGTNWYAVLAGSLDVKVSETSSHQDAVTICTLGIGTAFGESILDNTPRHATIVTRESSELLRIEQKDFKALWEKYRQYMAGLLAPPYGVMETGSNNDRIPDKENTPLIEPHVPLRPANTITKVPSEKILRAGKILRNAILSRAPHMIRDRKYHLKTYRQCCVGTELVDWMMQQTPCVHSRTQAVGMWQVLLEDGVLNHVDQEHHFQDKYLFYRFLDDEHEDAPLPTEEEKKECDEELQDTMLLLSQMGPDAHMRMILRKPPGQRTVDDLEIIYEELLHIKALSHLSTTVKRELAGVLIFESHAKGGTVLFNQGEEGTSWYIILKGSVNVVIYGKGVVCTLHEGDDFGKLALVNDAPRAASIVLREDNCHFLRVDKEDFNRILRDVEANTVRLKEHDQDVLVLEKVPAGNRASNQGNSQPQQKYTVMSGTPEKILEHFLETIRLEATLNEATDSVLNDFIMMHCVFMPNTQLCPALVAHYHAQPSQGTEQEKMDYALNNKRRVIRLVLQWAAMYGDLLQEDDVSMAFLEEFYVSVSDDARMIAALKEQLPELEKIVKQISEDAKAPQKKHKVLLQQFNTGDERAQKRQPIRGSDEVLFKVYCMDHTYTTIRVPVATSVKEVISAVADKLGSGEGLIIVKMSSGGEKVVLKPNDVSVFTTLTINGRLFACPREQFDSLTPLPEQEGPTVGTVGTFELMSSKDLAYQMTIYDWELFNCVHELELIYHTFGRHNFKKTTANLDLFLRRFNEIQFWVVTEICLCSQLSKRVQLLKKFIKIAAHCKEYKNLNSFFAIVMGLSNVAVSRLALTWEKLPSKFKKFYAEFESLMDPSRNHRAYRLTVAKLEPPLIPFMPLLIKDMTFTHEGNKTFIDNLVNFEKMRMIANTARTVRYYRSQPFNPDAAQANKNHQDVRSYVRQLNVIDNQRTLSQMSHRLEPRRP
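Normalized against a 6.5 mM cAMP agonist control, compounds were tested on 100 nM EPAC2 exchanging Rap1B-bound BODIPY-GDP (250 nM) for 50 uM GDP. Fluorescence drop (ex 480, em 540 nm) was tracked at room temperature over 30 min at 5-min intervals.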
An asterisk follows results filed as active; i = inactive; ? = inconclusive; ! = not confirmed by another sample; [ ] = dose if it differs, or a comment. The list is not random: actives were taken first. Their share in the collection is about 2.9%. Calls follow the shape of the dose curve; as a rule, active = well fitted curve in the direction sought with a large enough effect; inconclusive = small, poorly fitted or top-dose-only effect, or another doubt; inactive = no such curve, though single readings can be large; an effect the other way counts as inactive or inconclusive. Unless noted, % is scaled to controls: 0 for no effect and ±100 for the full control effect; potency is read from the fitted curve at half-maximal effect.

SMILES	EPAC1 agonist	EPAC2 ant val
O=C(NNCS(=O)(=O)O)c1ccncc1	56µM*	i
Cc1nc2ccccc2nc1/C=C/c1ccc(N(C)C)cc1	-53%	?
CN(C)c1ncc2ncc(=O)n(Cc3cccs3)c2n1	-6%	45µM*
COc1ccc(C(=O)N2CCC3(CC2)CN(c2cccc(-c4ccccc4)c2)C3)cc1	112µM*	-26%
CC(=O)Nc1ccc(SC[C@H](C)CN2CC[C@H](C(C)(C)C)CCC2=O)cc1	-1%	56µM*
CNCC(=O)N[C@@H](CCCN=C(N)N)C(=O)N[C@H](C(=O)N[C@@H](Cc1ccc(O)cc1)C(=O)N[C@H](C(=O)N[C@@H](Cc1cnc[nH]1)C(=O)N1CCC[C@H]1C(=O)N[C@@H](C)C(=O)O)C(C)C)C(C)C	-1%	-9%
CCCCCCCC/C=C\C/C=C\C/C=C\CCCC(=O)NCCO	-33%	-21%[11.4 µM]
COC(=O)N1CCC2(CCCN(c3cccc(-c4ccccc4)c3)C2)CC1	112µM*	-25%
CN(C)c1ccc(/C=C/c2ccnc3ccc4ccccc4c23)cc1	15%	?
CCC(C)(C)C(=O)OC1CC(C)C=C2C=CC(C)C(CCC3CC(O)CC(=O)O3)C21 (configuration not stated)	6%	i
COc1ccc(C(=O)NCC2Cc3cccc(-c4cncnc4)c3O2)c(OC)c1OC (configuration not stated)	-7%	-18%
CCCCC[C@H](O)CC[C@H]1[C@H](O)CC(=O)[C@@H]1CCCCCCC(=O)O	-14%	-18%[11.4 µM]
CCOC(=O)C1=C(C)NC(C)=C(C(=O)OC)[C@H]1c1cccc([N+](=O)[O-])c1	15%	18µM*
O=C(c1ccncc1)N1CCC2(CC1)CN(c1cccc(-c3ccccc3)c1)C2	?	-41%
Cc1ccccc1-c1ccc(CN2CCc3nnc(CNC(=O)c4ccccn4)n3CC2)cc1	-15%	-3%
COc1ccc2[nH]cc(CCNc3ncnc4ccc(-c5cccc(C#N)c5)cc34)c2c1	24%	-23%
Cc1c(N)nc(C(CC(N)=O)NCC(N)C(N)=O)nc1C(=O)NC(C(=O)NC(C)C(O)C(C)C(=O)NC(C(=O)NCCc1nc(-c2nc(C(=O)NCCCN[C@@H](C)c3ccccc3)cs2)cs1)C(C)O)C(O[C@@H]1O[C@@H](CO)[C@@H](O)[C@H](O)[C@@H]1O[C@H]1O[C@H](CO)[C@@H](O)[C@H](OC(N)=O)[C@@H]1O)c1cnc[nH]1 (some centres not stated)	8%	-1%
COc1ccc2c(=O)c(OC)c(-c3ccccc3)oc2c1	-8%	11µM*
Cc1ncc2c(c1CNS(=O)(=O)c1cccs1)CCN(C(=O)/C=C/c1cc(F)cc(F)c1)C2	14%	-14%
C=CC[C@@H]1/C=C(\C)C[C@H](C)C[C@H](OC)[C@H]2O[C@@](O)(C(=O)C(=O)N3CCCC[C@H]3C(=O)O[C@H](/C(C)=C/[C@@H]3CC[C@@H](O)[C@H](OC)C3)[C@H](C)[C@@H](O)CC1=O)[C@H](C)C[C@@H]2OC	-64%	79µM*
CO[C@@H]1[C@@H](OC)[C@H](C)[C@@](O)(CC(=O)O)O[C@H]1[C@H](C)[C@H]1O[C@@]2(CC[C@@](C)([C@H]3CC[C@@](C)([C@@H]4O[C@@H]([C@H]5O[C@](C)(O)[C@H](C)C[C@@H]5C)C[C@@H]4OC4C[C@H](OC)[C@@H](OC)[C@H](C)O4)O3)O2)C[C@H](O)[C@H]1C (some centres not stated)	-53%	5%
Nc1ncnc2c1nc(Cl)n2C1OC(CO)C(O)C1O (configuration not stated)	18%	-4%
COc1cccc(-c2cncnc2NCc2ccc(OC)cc2OC)c1	8%	45µM*
COC(=O)c1c(Cl)c(Cl)c(C(=O)OC)c(Cl)c1Cl	?	-22%
COC[C@H](c1ccc(C(F)(F)F)cc1)N1CCN(C2(C)CCN(C(=O)c3c(C)ncnc3C)CC2)C[C@H]1C	-33%	-1%
SMILES	EPAC1 agonist	EPAC2 ant val
c1ccc2c(Cc3c[nH]c4ccccc34)c[nH]c2c1	100µM*	?
[N-]=[N+]=NC[C@H](Cc1ccccc1)N1CC[C@@H](O)CCC1=O	12%	-5%
O=C1/C(=C\c2cccs2)CCC/C1=C\c1cccs1	9%	0%
CC(C)c1c(C(=O)NCC(C)(C)N2CCOCC2)cnn1-c1nccc(-c2cccs2)n1	5%	-19%
CO/N=C(\C(=O)N[C@@H]1C(=O)N2C(C(=O)O)=C(CSc3nc(C)c(CC(=O)O)s3)CS[C@H]12)c1csc(N)n1	-8%	18%
CCO[C@H](Cc1ccc(OCCc2ccc(OS(C)(=O)=O)cc2)cc1)C(=O)O	1%	-27%
Cc1ccc(SC[C@H](C)CN2CC[C@H](C)CCC2=O)cc1	-43%	?
COCC1CCCN(Cc2ccc3c(c2)CN(C(=O)c2sc(C)nc2C)CCO3)C1 (configuration not stated)	-1%	5%
COc1ccc(-n2c(=O)c(-c3cccs3)nc3cnc(Nc4cccc(OC)c4)nc32)cc1	100µM*	28%
CC(=O)Oc1ccc2c(c1)CC[C@@H]1[C@@H]2CC[C@]2(C)[C@@H](O)CC[C@@H]12	28µM*	88%
Cc1nc2sccn2c1CN1CCOc2ccc(CN3CCN(c4ccc(F)cc4)CC3)cc2C1	-3%	?
O=C(c1cnccn1)N1CCC[C@@]2(CCN(c3ccccc3)C2)C1	-44%	-18%
Cc1cc(N)c2cc(NC(=O)Nc3ccc4nc(C)cc(N)c4c3)ccc2n1	56µM*	40µM*
CC#CCC(C)[C@H](O)/C=C/[C@@H]1[C@H]2c3cccc(CCCC(=O)O)c3O[C@H]2C[C@H]1O (some centres not stated)	15%	-16%
C=C(c1ccc2ccccc2n1)c1cccs1	-2%	?
COc1cccc(Nc2ncc3nc(-c4ccc(F)cc4)c(=O)n(CCC#N)c3n2)c1	112µM*	-19%
Cc1cccc(N(C)C(=S)Oc2ccc3ccccc3c2)c1	112µM*!	-27%[56.6 µM]
O=C(NNCNNC(=O)c1ccncc1)c1ccncc1	7%	9%
O=c1c(-c2ccc(F)c(F)c2)nc2cncnc2n1Cc1ccccc1Cl	100µM*	?
COc1ccccc1-c1ccc2ncnc(N(C)Cc3ccco3)c2c1	?	50µM*
O=c1cc(-c2cc(O)c(O)c(O)c2)oc2cc(O)cc(O)c12	-40%	?
Cc1c(C(=O)NCC2(N3CCOCC3)CCCC2)cnn1-c1nccc(-c2ccccc2F)n1	1%	3%
Cc1ccc2c(CC(=O)N3CCOc4ccc(CN5C[C@@H](C)O[C@@H](C)C5)cc4C3)cc(=O)oc2c1	-11%	?

Compound activity deposited in PubChem BioAssay by National Center for Advancing Translational Sciences (NCATS).
